Reference: PubChem BioAssay (NCATS)
Inconclusive results are not listed. The source made the active and inactive calls. Calls follow the shape of the full dose curve.

biological target: Cytochrome P450 1A2 (Homo sapiens) (UniProt P05177); test: p450-cyp1a2 (AID 410); details: recombinant CYP1A2, luciferin-ME demethylation, luminescence; series mostly up to 25.6 µM
Experimental: The P450 gene superfamily is involved in metabolism and the clearance of xenobiotics. This assay used human CYP1A2 to measure the demethylation of luciferin 6' methyl ether (Luciferin-ME; Promega-Glo) to luciferin. The luciferin is then measured by luminescence after the addition of a luciferase detection regeant. Luciferin-ME concentration in the assay was equal to its Km for CYP1A2.
NCGC Assay Protocol Summary:
Two uL of enzyme and substrate mix (final concentrations: 20nM CYP1A2, 100uM Luciferin-ME, 100mM KPO4) were dispensed into a white, solid bottom 1536-well microtiter plate. 23nL of compound was transferred by a pin tool. The plate was incubated at room temperature for 10 min. Two uL of an NADPH regeneration solution (Promega supplied reagent) was dispensed and the reaction was allowed to continue for 60 min at room temperature. Then the reaction was stopped by reconstituted detection reagent. After another 20 min of incubation the plate was read on the ViewLux (Perkin Elmer) at 60 sec exposure and 2x2 binning. This protocol was carried out with Promega-Glo reagents and further information can be found at http://www.promega.com/tbs/tb325/tb325.pdf. Data were normalized to the to AC100 inhibition (57 uM furafylline).
Potency is read from the fitted curve at half-maximal effect.

Sequence of Cytochrome P450 1A2 (Homo sapiens) (P05177 whole entry, looked up): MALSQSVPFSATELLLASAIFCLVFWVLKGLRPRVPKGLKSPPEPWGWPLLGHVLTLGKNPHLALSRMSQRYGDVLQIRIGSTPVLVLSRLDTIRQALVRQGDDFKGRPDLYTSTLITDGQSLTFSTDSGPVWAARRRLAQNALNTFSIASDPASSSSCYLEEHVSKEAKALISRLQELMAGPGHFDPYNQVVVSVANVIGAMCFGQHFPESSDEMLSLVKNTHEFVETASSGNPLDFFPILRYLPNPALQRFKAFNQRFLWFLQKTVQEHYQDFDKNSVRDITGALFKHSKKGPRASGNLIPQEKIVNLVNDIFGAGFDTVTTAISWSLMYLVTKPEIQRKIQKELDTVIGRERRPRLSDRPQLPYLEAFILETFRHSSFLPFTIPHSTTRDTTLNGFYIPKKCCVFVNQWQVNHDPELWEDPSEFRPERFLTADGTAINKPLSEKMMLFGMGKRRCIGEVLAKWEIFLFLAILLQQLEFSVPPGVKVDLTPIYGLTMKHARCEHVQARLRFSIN

Potency, inactive:
C[C@@]1(O)CCOC(=O)C1
CN(C)CCOC(=O)[C@@H](c1ccccc1)C1(O)CCCC1
NC(=O)c1cc[n+](CC2=C(C(=O)[O-])N3C(=O)[C@@H](NC(=O)Cc4cccs4)[C@@H]3SC2)cc1
CC[C@@H]1OC(=O)[C@H](C)[C@H](O[C@@H]2C[C@](C)(OC)[C@H](O)[C@H](C)O2)[C@H](C)[C@H](O[C@@H]2O[C@@H](C)C[C@@H](N(C)C)[C@@H]2O)[C@](C)(O)C[C@H](C)C(=O)[C@H](C)[C@H](O)[C@]1(C)O
NCC[C@H](O)C(=O)N[C@H]1C[C@@H](N)[C@@H](O[C@H]2O[C@@H](CN)[C@@H](O)[C@@H](O)[C@@H]2O)[C@@H](O)[C@@H]1O[C@H]1O[C@@H](CO)[C@@H](O)[C@@H](N)[C@@H]1O
CC(=O)O[C@]1(C(C)=O)CC[C@@H]2[C@@H]3C=C(C)C4=CC(=O)CC[C@@]4(C)[C@H]3CC[C@]21C
C=N[C@H](C(=O)N[C@@H]1C(=O)N2[C@@H]1SC(C)(C)[C@@H]2C(=O)O)c1ccccc1
COc1ccc(C[C@@](C)(N)C(=O)O)cc1OC
C[C@H]1CC[C@]2(OC1)O[C@@H]1C[C@@H]3[C@@H]4CC[C@H]5C[C@@H](O)CC[C@]5(C)[C@@H]4CC(=O)[C@@]3(C)[C@H]1[C@@H]2C
C=C1CC[C@H](O)C/C1=C/C=C1\CCC[C@]2(C)[C@H]1CC[C@H]2[C@@H](C)/C=C\[C@@H](C)C(C)C
NCCC(=O)N[C@@H](Cc1cnc[nH]1)C(=O)O
COc1c(O[C@H]2O[C@@H](CO)[C@@H](O)[C@@H](O)[C@@H]2O)cc2c(c1OC)-c1ccc(SC)c(=O)cc1[C@H](NC(C)=O)CC2
O=C(/C=C\c1ccc(O)c(O)c1)O[C@@H]1C[C@](O)(C(=O)O)C[C@@H](O)[C@@H]1O
CCCC[C@H](CC)CN1CN(C[C@@H](CC)CCCC)CC(C)(N)C1
COc1cc2nc(N3CCN(C(=O)[C@@H]4CCCO4)CC3)nc(N)c2cc1OC
CC[C@@H]1OC(=O)[C@H](C)[C@H](O[C@@H]2C[C@](C)(OC)[C@H](O)[C@H](C)O2)[C@H](C)[C@H](O[C@@H]2O[C@@H](C)C[C@@H](N(C)C)[C@@H]2O)[C@](C)(O)C[C@H](C)C(=NOCOCCOC)[C@H](C)[C@H](O)[C@]1(C)O
C[C@H](Oc1ccccc1)C(=O)N[C@@H]1C(=O)N2[C@@H]1SC(C)(C)[C@@H]2C(=O)O
CO[C@H]1[C@H](O[C@H]2O[C@@H](C)[C@@H](O[C@@H]3C[C@](C)(O)[C@H](OC(=O)CC(C)C)[C@H](C)O3)[C@@H](N(C)C)[C@@H]2O)[C@@H](CC=O)C[C@@H](C)[C@@H](O)/C=C\C=C/C[C@@H](C)OC(=O)C[C@H]1OC(C)=O
Cc1onc(-c2c(Cl)cccc2Cl)c1C(=O)N[C@H]1C(=O)N2[C@H]1SC(C)(C)[C@H]2C(=O)O
C[C@H]1[C@@H](O)[C@@H](C)\C=C/C=C\C=C/C=C\C=C/C=C\C=C/[C@@H](O[C@H]2O[C@@H](C)[C@@H](O)[C@@H](N)[C@@H]2O)C[C@@H]2O[C@](O)(C[C@@H](O)C[C@@H](O)[C@@H](O)CC[C@@H](O)C[C@@H](O)CC(=O)O[C@H]1C)C[C@@H](O)[C@H]2C(=O)O (stereo in doubt)
CN(C)CCO[C@@H](c1ccc(Cl)cc1)c1ccccn1
CC1(C)O[C@@H]2C[C@H]3[C@H]4C[C@H](F)C5=CC(=O)CC[C@]5(C)[C@@H]4[C@H](O)C[C@]3(C)[C@]2(C(=O)CO)O1
CC[C@H](C(=O)[C@H](C)[C@H](O)[C@H](C)CCc1ccc(C)c(O)c1C(=O)O)[C@H]1O[C@](CC)([C@@H]2CC[C@@](O)(CC)[C@H](C)O2)C[C@H]1C
CO[C@@H]1CC[C@@]2(C)[C@@H](CC[C@@]3(C)[C@H]2CC=C2[C@H]4CC(C)(C)[C@H](O)[C@@H](OC(C)=O)[C@]4(CO)[C@H](O)C[C@]23C)[C@@]1(C)CO (tested in a mixture with another compound)
Cc1n[nH]c(=O)[nH]c1=O
CN(C)CCCO[C@H]1[C@@H]2OC(C)(C)O[C@@H]2O[C@@H]1[C@H](O)CO
Cc1onc(-c2c(F)cccc2Cl)c1C(=O)N[C@H]1C(=O)N2[C@H]1SC(C)(C)[C@H]2C(=O)O
CN[C@@H]1[C@H](O[C@H]2[C@@H](O[C@@H]3[C@@H](O)[C@@H](O)[C@@H](N=C(N)N)[C@@H](O)[C@@H]3N=C(N)N)O[C@@H](C)[C@]2(O)CO)O[C@H](CO)[C@@H](O)[C@@H]1O
Cc1c(O)c(=O)n(-c2ccccc2)n1C
COc1ccc2c3c([nH]c2c1)[C@@H]1C[C@@H]2[C@@H](C[C@H](O)[C@H](OC)[C@H]2C(=O)O)CN1CC3
COc1ccc([C@@H]2CC(=O)c3c(O)cc(O[C@H]4O[C@@H](CO[C@H]5O[C@@H](C)[C@@H](O)[C@@H](O)[C@@H]5O)[C@@H](O)[C@@H](O)[C@@H]4O)cc3O2)cc1O
CS(=O)(=O)c1ccc([C@H](O)[C@H](CO)NC(=O)C(Cl)Cl)cc1
CN(C)CCn1nnnc1SCC1=C(C(=O)O)N2C(=O)[C@@H](NC(=O)Cc3csc(N)n3)[C@@H]2SC1
C/C(=C(/CCO)SSC[C@@H]1CCCO1)N(C=O)Cc1cnc(C)nc1N

Potency, active:
COc1c(-c2ccccc2)oc2c(ccc3occc32)c1=O 0.0251 µM
Cc1cc2ccc(=O)oc2cc1OC[C@@H](O)C(C)(C)O 39.8 µM
O=C(OC[C@@H](O)CO)c1ccccc1Nc1ccnc2cc(Cl)ccc12 5.01 µM
Clc1ccc([C@H](Cn2ccnc2)OCc2csc3c(Cl)cccc23)c(Cl)c1 6.31 µM
C[C@H](N[C@@H](C)COc1ccccc1)[C@H](O)c1ccc(O)cc1 5.01 µM
FC(F)(F)c1ccccc1-c1ccc2ncnc(NC3CCNCC3)c2c1 20 µM
